Test results taken from PubChem BioAssay (EPA / NIEHS).
Active and inactive are the calls of the source. Rule for the calls: active = hit-call score of the fitted dose curve at least 0.9, where 1 is the maximum; inactive = score below 0.9.

Test: CCTE_Shafer_MEA_dev_burst_rate: CCTE's Neural Network Formation Assay for Burst Rate, Shafer Lab (AID 2284042)
Experimental: CCTE_Shafer_MEA_dev assay is conducted using Axion Biosystems 48 well microelectrode array (MEA) plates and Maestro recording system. Each well of the MEA plate contains a grid of 16 microelectrodes embedded in the culture surface. Electrically active cells, such as neurons, can be cultured over the electrodes, and electrical activity in these cells can be recorded extracellularly. The spontaneous firing of neurons is captured from each electrode on a microsecond timescale providing both temporally and spatially precise data. […] The CCTE_Shafer_MEA_dev assay uses primary cultures of rat cortical neurons. Recordings are made on days post-plating 5, 7, 9 and 12. As these cultures mature over time, neural networks develop functional activity and form cohesive networks in which electrical activity can be highly coordinated. CCTE_Shafer_MEA_dev_burst_rate is 1 of 19 assay components of the CCTE_Shafer_MEA_dev assay. It measures the frequency of single-electrode bursts (temporally-clustered groups of action potential firing) as the total number of bursts divided by the length of the recording in a microelectrode array (MEA) using Axion Biosystems Maestro 768 channel amplifier with the AxIS adaptive spike detector. The mean bursting rate is averaged across the active electrodes to report a well-mean value. To collapse across multiple recordings made on days post-plating 5, 7, 9 and 12, the trapezoidal area-under-the-curve of the component is calculated.Data from the assay component CCTE_Shafer_MEA_dev_burst_rate was analyzed into 1 assay endpoint. This assay endpoint, CCTE_Shafer_MEA_dev_burst_rate, was analyzed in the negative analysis fitting direction relative to DMSO as the negative control and baseline of activity. Using a type of functional reporter, gain or loss-of-signal activity can be used to understand electrical activity.
On the day prior to culture, each well was coated thoroughly with 150 uL of 0.05% polyethyleneimine (PEI, Sigma Cat P3143) in 50 mM HEPES (Sigma Cat H7523) at a pH of 8. The plate was incubated at 37C for one hour. PEI was rinsed out with 500 uL of sterile water three times. Plates were stored at 4C until the day of culture. This culture was plated at a seeding density of 1.5 x 10^5 cells/well on a 48-well MEA plate, prepared as described above. Cells were administered via a 25 uL media/laminin ([…]; Sigma Cat L2020-1MG) drop directly onto the microelectrode array, as adding the cells with the laminin results in better attachment than pre-coating with laminin. After 2 hours, an additional 475 uL of cortical media was added and the cells returned to the incubator. Exposure starts at day 0 of plating and is continued over twelve days of network development until the experiment is terminated. Cells are fed with fresh medium on DIV 5 and 9, following the recordings on those days. The entire volume of media in the well is exchanged and any vehicle or compound treatment is renewed. Complete details are found in OP-NHEERL/ISTD/SBB/TJS/2015-03-r0 (available on request, email shafer.tim@epa.gov). Measurement of the electrical activity is non-invasive, and recordings can be made from the same plate over multiple different days of the culture. In cortical neurons, this allows for the measurement of extracellular action potentials over the period during which networks form in the MEA plate.

outcome, inactive:
CC[C@H](C)C(=O)O[C@H]1C[C@@H](C)C=C2C=C[C@H](C)[C@H](CC[C@@H]3C[C@@H](O)CC(=O)O3)[C@H]21
COc1ccc(-n2nc(C(F)F)cc2-c2ccc(S(C)=O)cc2)cc1 (stereo not given)
NC(=O)NO
O=P(OC(CCl)CCl)(OC(CCl)CCl)OC(CCl)CCl
Nc1nc2ncc(CNc3ccc(C(=O)N[C@@H](CCC(=O)O)C(=O)O)cc3)nc2c(=O)[nH]1
O=C1CCC(N2C(=O)c3ccccc3C2=O)C(=O)N1 (stereo not given)
Cn1c(=O)c2c(ncn2C)n(C)c1=O
CNCc1ccc(NC(=O)c2c[nH]c3c2C(=O)CCC3)cc1
CCC(C)(C)C(=O)O[C@H]1C[C@@H](C)C=C2C=C[C@H](C)[C@H](CC[C@@H]3C[C@@H](O)CC(=O)O3)[C@H]21
CC[C@H]1OC(=O)[C@H](C)[C@@H](O[C@H]2C[C@@](C)(OC)[C@@H](O)[C@H](C)O2)[C@H](C)[C@@H](O[C@@H]2O[C@H](C)C[C@H](N(C)C)[C@H]2O)[C@](C)(O)C[C@@H](C)C(=O)[C@H](C)[C@@H](O)[C@]1(C)O
